Laboratory results taken from PubChem BioAssay AID435030 (The Scripps Research Institute Molecular Screening Center, 2010).
In all, about 330,000 compounds went through this assay and about 940 (0.28%) were called active. Cut-off read from the data, not from the text of the source: active = inhibition above about 12%; inactive = the rest. The list comes from a sample in which actives are over-represented; it also holds similar structures and randomly drawn compounds.

Experiment: reduced growth of AddAB-expressing E. coli cells – absorbance, AddAB inhibitor project, primary screen (AID 435030);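 note: 0% = vehicle wells of infected cells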
Settings: E. coli expressing H. pylori AddAB, at 11.9 µM, active compounds read high

| SMILES | inhibition |
| --- | --- |
| CC[C@H]1OC(=O)[C@H](C)[C@@H](O[C@H]2C[C@@](C)(OC)[C@@H](O)[C@H](C)O2)[C@H](C)[C@@H](O[C@@H]2O[C@H](C)C[C@H](N(C)C)[C@H]2O)[C@](C)(O)C[C@@H](C)[C@@H]2N[C@@H](COCCOC)O[C@H]([C@H]2C)[C@]1(C)O | 41% (active) |
| COc1nc(N(C)C)nc(N2CC(=O)N(CCNS(=O)(=O)c3ccc(C)cc3)C2=N)n1 | -0.32% (inactive) |
| O=C(Nc1cccc(O)c1)c1ccc(C(=O)c2ccccc2)o1 | 1.45% (inactive) |
| O=C(NC(Cc1ccccc1)C(=O)O)/C(=C\c1ccccc1)NC(=O)c1ccco1 (stereo unspecified) | 0.08% (inactive) |
| O=C(Cn1c(=O)sc2ccccc21)Nc1nc2c(s1)CCCC2 | 12.5% (active) |
| Cc1nnc(NC2=NCCCCC2)o1 | 0.25% (inactive) |
| Cc1ccc(OCC(=O)c2cc(C)n(Cc3ccco3)c2C)c([N+](=O)[O-])n1 | 3.36% (inactive) |
| O=C(O)C(c1ccccc1)N1C(=O)/C(=C\c2ccc(-c3cccc(Cl)c3)o2)SC1=S (stereo unspecified) | 1.17% (inactive) |
| CCn1cc(S(=O)(=O)c2cccc(C)c2)c(=O)c2cc(F)c(N3CCN(C)CC3)cc21 | -1.64% (inactive) |
| CC(C)(C)OC(=O)C1=C(CO)CS[C@@H]2[C@H](NC(=O)Cc3ccccc3)C(=O)N12 | 0.4% (inactive) |
| Cc1cccc(NC(=O)Cn2cc(C(=O)c3ccco3)c3ccccc32)c1 | 13.8% (active) |
| COc1cccc(NC(=O)C(Sc2nc3ccccc3c(=O)n2CC(C)C)c2ccccc2)c1 (stereo unspecified) | 2.26% (inactive) |
| COc1ccc(C(=O)c2oc3ccc(Br)cc3c2NC(C)=O)cc1 | 100% (active) |
| CCCCOc1ccc(Cl)cc1CSc1nncn1N | 0.43% (inactive) |
| O=C(CCS(=O)(=O)c1ccccc1)Nc1nc2c(s1)CCCC2 | -2.56% (inactive) |
| CS(=O)(=O)N(CC(=O)Nc1ccc(Cl)c(Cl)c1)C1CCCCC1 | -0.7% (inactive) |
| OCCNCCOc1ccc(Cl)c(Cl)c1 | 0.51% (inactive) |
| O=C(Cc1c(F)cccc1Cl)Nc1ncc([N+](=O)[O-])s1 | 5.83% (inactive) |
| Cc1cnc(NC(=O)c2ccccn2)s1 | -4.66% (inactive) |
| O=C(Nc1ccc2c(c1)CCC2)c1ccc(Br)s1 | 0.08% (inactive) |
| CCn1c(/C=C/c2ccc([N+](=O)[O-])o2)nc2ccccc2c1=O | 17.8% (active) |

| SMILES | inhibition |
| --- | --- |
| CSCCC(NC(=O)c1cc([N+](=O)[O-])cc([N+](=O)[O-])c1)c1nc2ccccc2[nH]1 (stereo unspecified) | 2.67% (inactive) |
| O=C(CSc1ccc(-c2ccc(-n3cccn3)cc2)nn1)Nc1ccc([N+](=O)[O-])cc1 | 2.04% (inactive) |
| C=CC1=C(C(=O)O)N2C(=O)[C@@H](NC(=O)/C(=N/OCC(=O)O)c3csc(N)n3)[C@H]2SC1 | 97.5% (active) |
| O=C(NC(=O)N1CCSCC1)c1c(Cl)cccc1Cl | 1.83% (inactive) |
| COc1ccccc1NC(=S)N1CCC(NC(=O)C23CC4CC(CC(C4)C2)C3)CC1 | 4.75% (inactive) |
| CC(C)(C)NC(=O)COC(=O)c1cc(Br)ccc1Cl | 1.15% (inactive) |
| CCOc1ccc(C(C)=O)cc1COC(=O)CN1C(=O)NC2(CCCC2)C1=O | 0.34% (inactive) |
| COc1ccc(Cl)cc1C(=O)OCC(=O)NCc1cccs1 | 0.75% (inactive) |
| Cc1cc(S(=O)(=O)c2cc3ccc(O)c(C)c3oc2=O)ccc1F | 0.08% (inactive) |
| O=C(OCC(=O)c1cccs1)C1=COCCO1 | 3.94% (inactive) |
| O=C(NCCCN1CCCCCC1)C1CC(=O)N(C2CCCC2)C1 (stereo unspecified) | -0.68% (inactive) |
| O=C(NNC(=O)C1CCCC1)c1ccc(F)cc1 | -2.96% (inactive) |
| CC(=O)NN1C(=O)c2ccccc2NC1c1ccccc1 (stereo unspecified) | 0.33% (inactive) |
| Cc1ccc(Cn2c(=N)c(S(=O)(=O)c3ccc(C)cc3)cc3c(=O)n4ccccc4nc32)cc1 | 1.33% (inactive) |
| CC(C)(C)CC(=O)Nc1nnc(SCC(=O)NCc2cccs2)s1 | 1.97% (inactive) |
| Cc1ccc(Sc2ccncc2S(N)(=O)=O)cc1 | 4.14% (inactive) |
| CCC(C)[C@H]1COCCS(=O)(=O)N1Cc1ccc(C)cc1 (stereo partly specified) | 2.11% (inactive) |
| O=C(N=C1SC2CS(=O)(=O)CC2N1c1cc(Cl)ccc1Cl)C1CC1 (stereo unspecified) | 1.12% (inactive) |
| C=CC(=O)OCCOCCOCCOCCOC(=O)C=C | -0.85% (inactive) |
| Cc1ncoc1C(=O)NCCC(c1ccccc1)c1ccccc1 | 0.08% (inactive) |
| COc1ccccc1CNC(=O)Cn1c(=O)oc2cc(Cl)ccc21 | 4.32% (inactive) |

| SMILES | inhibition |
| --- | --- |
| CCCC(=O)OCC(=O)Nc1cc(Cl)ccc1[N+](=O)[O-] | 0.77% (inactive) |
| O=C(c1nnc(-c2ccc(Cl)cc2)o1)C1CCCC1 | 0.77% (inactive) |
| Nc1nonc1-n1nnc(C(=O)N/N=C/c2c[nH]c3ccccc23)c1-c1ccccc1 | 0.34% (inactive) |
| NS(=O)(=O)c1cccc(NC(=O)COC(=O)c2cc([N+](=O)[O-])ccc2N2CCCC2)c1 | 0.9% (inactive) |
| C=CC1=C(C(=O)O)N2C(=O)[C@@H](NC(=O)/C(=N\OCC(=O)O)c3csc(N)n3)[C@H]2SC1 | 99.5% (active) |
| CCn1c(/C=C/Nc2ccccc2)[n+](CC)c2ccc(C(=O)OCC(F)(F)F)cc21 | -1.7% (inactive) |
| COC(=O)N/N=C/c1c[n+]([O-])c2ccccc2[n+]1[O-] | 89.8% (active) |
| Cc1cc(C)n(-c2nnc(N3CCN(c4ccccc4)CC3)nn2)n1 | 1.11% (inactive) |
| CCC1CO/C(=C(\C(=C(Cl)Cl)N2CCOCC2)[N+](=O)[O-])N1 (stereo unspecified) | 0.26% (inactive) |
| O=C(Nc1ccc(Br)cn1)c1ccc([N+](=O)[O-])o1 | 97.7% (active) |
| S=c1[nH]nc(-c2ccc(Cl)cc2)n1CC1CCCO1 (stereo unspecified) | 0.6% (inactive) |
| CN1CCN(c2cc3c(cc2F)c(=O)c(C(=O)O)cn3CCF)CC1 | 98.6% (active) |
| Cc1cc(=O)n2nc(N3CCCC(C(=O)NCCC4=CCCCC4)C3)sc2n1 (stereo unspecified) | 0.49% (inactive) |
| C=C1c2c(Cl)ccc(O)c2C(O)=C2C(=O)[C@]3(O)C(O)=C(C(N)=O)C(=O)[C@@H](N(C)C)[C@@H]3[C@@H](O)C12 (stereo partly specified) | 103% (active) |
| COc1ccc(CCNC(=O)/C(C#N)=C2\N=C(NC(=O)c3cccs3)c3ccccc32)cc1 | 3.86% (inactive) |
| COc1ccc(CC(=O)Nc2c(C(N)=O)oc3ccccc23)cc1 | 2.54% (inactive) |
| Cc1ccc(Cl)cc1NC(=S)N(CCN(C)C)Cc1cccs1 | 4.63% (inactive) |
| O=C(N/N=C\c1ccc(-c2ccc(Cl)c(Cl)c2)o1)C(=O)N1CCCC1 | -0.96% (inactive) |
| COc1cc(NS(=O)(=O)c2ccc(NC(=O)c3ccc([N+](=O)[O-])cc3)cc2)ncn1 | 0.95% (inactive) |
